Consider ten compounds from article PMC5540273 (PLoS ONE, 2017).

Molecules are shown by their SMILES.

Common to all, as to conditions: concentration: 1 μM, replicates: in singlicate; n = 1
The subject of assay [1] is T1, PKAC-alpha.
T1 construct: gene PRKACA

Assay [2] concerns T2, PKAC-beta.
T2 construct: gene PRKACB

For assay [3], the system named is PKMYT1.
Assay [4] concerns PKN1.
The test system of assay [5] is PKN2.
In assay [6] the test system is PLK1.
For assay [7], the system named is PLK2.
Assay [8] concerns PLK3.
Assay [9] deals with PLK4.
Assay [10] relates to PRKCD.
Assay [11] deals with PRKCE.
The test system of assay [12] is PRKCH.
Assay [13] concerns PRKCI.
Assay [14] has as its system PRKCQ.
In assay [15] the test system is PRKD1.
For assay [16], the system named is PRKD2.
The subject of assay [17] is PRKD3.
Assay [18] relates to PRKG1.
The subject of assay [19] is PRKG2.
The test system of assay [20] is T3, PRKR.
T3 construct: gene EIF2AK2
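Further: KINOMEscan kinase panel screen.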

Take `OCCCNc1nccc(-c2c(-c3cccc(C(F)(F)F)c3)nn3cc(C(F)(F)F)ccc23)n1` [GW630813]: the “%Inh” value in [1], in assay [2], in assay [3], in [4], in assay [5] and in assay [6] was 0% throughout. In addition, the “%Inh” value in assay [7] is given as 0%; in assay [8], 0%; in assay [9] it was 12%; in assay [10], 0%; in assay [11] it was 7%; in assay [12], 10%. Besides, the “%Inh” value in assay [13] was determined as 0%; in assay [14], 0%; in assay [15], 22%; in assay [16], 10%; in assay [17], 0%; in assay [18], 0%. Further, the “%Inh” value amounted to 0% in assay [19] and 8% in assay [20].

Take `O=C(Nc1n[nH]c2nc(-c3ccccc3)c(Cl)cc12)C1CC1` [SB-734909]: the “%Inh” value in assay [1] was found to be 0%; in [2] it was 0%; in assay [3], 16%; in assay [4], 45%; in assay [5] it was 0%; in [6], 24%. Also, the “%Inh” value in [7] came to 0%; in [8] it was 13%; in assay [9], 29%; in assay [10], 2%; in assay [11], 10%; in assay [12], 0%. Also, the “%Inh” value in assay [13] was 0%; in assay [14], 0%; in assay [15], 0%; in assay [16] it was 35%; in assay [17], 5%; in assay [18], 6%. The results for the “%Inh” value in assay [19] and in assay [20] were 20% and 0%, respectively.

For `CCCNC(=O)Nc1ccc(Oc2ncnc3ccn(C)c23)cc1`, the “%Inh” value in assay [1], in assay [2], in assay [3], in [4], in assay [5] and in assay [6] was 0% each time. Besides, the “%Inh” value in [7] was 28%; in assay [8], 15%; in assay [9], 18%; in assay [10], 33%; in [11] it was 3%; in assay [12] it was 13%. Moreover, the “%Inh” value was determined as 0% in assay [13]; 22% in assay [14]; 0% in assay [15]; 0% in assay [16]; 0% in assay [17]; 0% in assay [18]. Moreover, the “%Inh” value in assay [19] and in assay [20] was 0% each time.

With `O=C(Nc1ccc2c(c1)OCO2)NC1CCN(c2ccnc(NCc3ccc(F)cc3)n2)CC1` [GSK1379859], the “%Inh” value in [1] came to 12%; in assay [2], 0%; in [3], 0%; in [4], 0%; in assay [5], 0%; in assay [6], 0%. Moreover, the “%Inh” value in assay [7] worked out at 0%; in assay [8], 0%; in [9] it was 9%; in [10], 7%; in assay [11], 0%; in assay [12], 16%. Further, the “%Inh” value in assay [13] was 0%; in assay [14] it was 18%; in [15], 0%; in [16], 0%; in [17], 34%; in assay [18], 0%. Also, the “%Inh” value in assay [19] and in assay [20] was 0% in each case.

Take `COc1cc(OC)cc(-c2cc3cnc(N)nc3nc2NC(=O)NC(C)(C)C)c1`: the “%Inh” value in assay [1] amounted to 0%; in assay [2] it was 0%; in assay [3], 0%; in [4] it was 0%; in [5], 22%; in assay [6], 0%. Further, the “%Inh” value in [7] is reported as 0%; in assay [8], 0%; in [9], 0%; in [10] it was 0%; in assay [11], 51%; in assay [12], 0%. Also, the “%Inh” value in assay [13] worked out at 2%; in assay [14] it was 0%; in assay [15] it was 0%; in assay [16] it was 0%; in [17] it was 0%; in assay [18] it was 14%. For the same compound, the figures for the “%Inh” value in [19] and in assay [20] were 0% and 16%, respectively.

Consider `Cc1cc(Nc2nc(-c3cccc(C)n3)nc3ccccc23)ccn1` [GW872411], for which the “%Inh” value in [1] is 0%; in [2], 0%; in [3], 24%; in assay [4] it was 0%; in assay [5], 0%; in assay [6], 0%. Moreover, the “%Inh” value in [7] came to 0%; in [8], 1%; in assay [9], 0%; in assay [10], 8%; in [11], 0%; in assay [12], 0%. Further, the “%Inh” value in [13] is 0%; in assay [14], 0%; in [15], 99.4%; in assay [16] it was 99.9%; in assay [17], 76%; in [18] it was 14%. In addition, the “%Inh” value in [19] and in assay [20] was 0% throughout.

In the case of `COc1cc2nccc(Nc3ccc(OCc4ccc(NC(C)=O)cc4)cc3)c2cc1OC.Cl` [GW440135], the “%Inh” value in assay [1] is 0%; in [2], 0%; in assay [3] it was 0%; in assay [4] it was 44%; in [5], 0%; in [6], 12%. Besides, the “%Inh” value in assay [7] is listed as 0%; in [8] it was 0%; in assay [9], 0%; in assay [10] it was 11%; in [11], 10%; in [12], 14%. In addition, the “%Inh” value in assay [13] turned out to be 0%; in assay [14], 0%; in [15] it was 0%; in assay [16] it was 11%; in assay [17] it was 2%; in [18], 10%. Further, the “%Inh” value in [19] and in [20] was 0% throughout.

As to `Cc1cccc(-c2nc(Nc3ccc4c(cnn4C)c3)c3ccccc3n2)n1` [GW876731], the “%Inh” value is listed as 0% in assay [1]; 14% in assay [2]; 4% in assay [3]; 55% in assay [4]; 33% in assay [5]; 7% in [6]. The “%Inh” value in assay [7] is reported as 0%; in [8] it was 0%; in assay [9], 13%; in assay [10], 5%; in [11], 15%; in [12] it was 0%. Besides, the “%Inh” value is given as 0% in assay [13]; 0% in assay [14]; 99.2% in assay [15]; 99.6% in assay [16]; 90.2% in assay [17]; 9% in assay [18]. Besides, the “%Inh” value in assay [19] and in assay [20] was 0% each time.

With `Nc1ncnc2c1ncn2-c1cccc2ccccc12` [SKF-97184], the “%Inh” value in [1] is reported as 10%; in [2], 0%; in assay [3] it was 0%; in [4], 0%; in assay [5], 0%; in assay [6] it was 28%. The “%Inh” value in assay [7] was 18%; in [8], 9%; in [9], 0%; in [10] it was 16%; in assay [11], 5%; in assay [12], 5%. The “%Inh” value in assay [13] is 22%; in assay [14], 0%; in assay [15] it was 0%; in [16] it was 0%; in assay [17], 0%; in assay [18], 0%. Also, the “%Inh” value in [19] and in [20] was 0% throughout.

On to `COc1cc(Nc2ccnc3ccc(C(F)(F)F)cc23)cc(OC)c1OC` [GW577382], for which the “%Inh” value is 14% in assay [1]; 4% in assay [2]; 6% in [3]; 0% in [4]; 0% in [5]; 12% in assay [6]. For the same compound, the “%Inh” value in assay [7] was 0%; in assay [8], 0%; in assay [9], 50%; in assay [10], 15%; in [11] it was 19%; in assay [12] it was 13%. Moreover, the “%Inh” value in assay [13] came to 48%; in assay [14], 4%; in assay [15] it was 6%; in assay [16] it was 6%; in [17] it was 0%; in assay [18], 3%. Besides, the “%Inh” value in assay [19] was 6%; in assay [20], 0%.
